TLR4-MyD88 BLA: TLR4-MyD88 interaction inhibition in cells; HeLa CL3-4 TLR4/MyD88 BLA complementation, FRET ratio; inhibition, % at 8.4 µM; hit rate 0.18% among 200,000; AID 861; in the data active means inhibition above about 25%
ABHD5-PLIN5 inh: ABHD5-PLIN5 protein interaction inhibition; Q00G26+Q8WTS1; inhibition, % at 4 µM; Split G. princeps luciferase complementation, luminescence, 4 h; hit rate 0.78% among 360,000;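 active means inhibition above the mean inhibition across every tested compound plus 3 SD, cut at about 22% in these data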
TLR9-MyD88 inh: TLR9-MyD88 interaction inhibition; inhibition, % at 4.98 µM; CHO BLA complementation TLR9-MyD88, CCF4 FRET ratio; Q9NR96+Q99836; hit rate 0.21% among 340,000;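 active means inhibition above the mean over all tested compounds plus 3 SD, cut at about 21% in these data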
Exocytosis inh: lytic granule exocytosis inhibition | TALL-104 LAMP-1 surface exposure, flow cytometry; cells stimulated with thapsigargin and PMA | inhibition, % at 10 µM | hit rate 0.66% among 360,000;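 active means inhibition above about 55%, limit read from the data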
Beta2AR agonist: human beta-2 adrenergic receptor agonism by FAP; Am2.2-beta2AR cells, FAP receptor internalization, flow cytometry; response, % (concentration not given with the values); hit rate 0.43% among 340,000; P07550;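 active means response above a set limit, near 3 SD of response in nonfluorescent compounds, cut at about 42% in these data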
NOD2 RIPK2 PPI: inhibitors of human NOD2-RIPK2 interaction; hit rate 0.38% among 360,000; O43353; inhibition, % at 4.98 µM; CHO BLA complementation NOD2-RIPK2, CCF4 ratio; in the data active means inhibition above about 21%
Target sequence (O43353 whole entry, looked up): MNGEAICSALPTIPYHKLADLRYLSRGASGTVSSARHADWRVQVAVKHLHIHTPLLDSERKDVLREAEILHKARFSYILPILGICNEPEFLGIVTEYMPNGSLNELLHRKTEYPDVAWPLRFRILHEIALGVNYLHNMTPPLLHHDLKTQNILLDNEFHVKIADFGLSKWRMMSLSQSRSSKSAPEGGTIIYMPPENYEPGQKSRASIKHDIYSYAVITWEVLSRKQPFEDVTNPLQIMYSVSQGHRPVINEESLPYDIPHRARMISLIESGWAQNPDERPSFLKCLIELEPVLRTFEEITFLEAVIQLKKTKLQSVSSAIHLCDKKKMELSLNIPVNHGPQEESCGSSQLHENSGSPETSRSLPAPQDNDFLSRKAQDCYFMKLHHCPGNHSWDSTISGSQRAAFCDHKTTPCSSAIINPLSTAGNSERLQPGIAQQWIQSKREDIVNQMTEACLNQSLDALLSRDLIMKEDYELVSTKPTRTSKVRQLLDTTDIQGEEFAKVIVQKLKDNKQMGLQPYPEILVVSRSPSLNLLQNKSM
B2AR ag CP1: activates human beta-2 adrenergic receptor; shares compounds with Beta2AR agonist; Am2.2-beta2AR cells, FAP surface receptor, flow cytometry; stronger effect = lower value; percent response (surface receptor), % at 10 µM; hit rate 25% among 1,100;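 active means surface receptor percent response at or below 58%, roughly 3 SD from nonfluorescent compounds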
B2AR FAP counter: fluorescence artifact in beta-2AR agonist FAP counterscreen; shares compounds with Beta2AR agonist; Am2.2 cells, FAP fluorogen flow cytometry; stronger effect = lower value; calls only at 10 µM; 1,100 tested, under 10 active;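 active means percent response below a set limit in fluorescence channel 1 and below 50% in channel 8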
Hits are given with their value; i = inactive; nt = no result given. In the library only some 2% were active in any assay of this set; here they are far more common.

SMILES | TLR4-MyD88 BLA | ABHD5-PLIN5 inh | TLR9-MyD88 inh | Exocytosis inh | Beta2AR agonist | NOD2 RIPK2 PPI | B2AR ag CP1 | B2AR FAP counter
Cc1nn(Cc2ccccc2)c(C)c1C(=O)NCC(c1cccs1)N1CCOCC1 (configuration not stated) | nt | i | i | i | 62.9 | i | i | i
Cc1ccc(-c2nn(-c3ccccc3)cc2/C=C2\SC(=S)N(CC(=O)O)C2=O)cc1 | nt | i | i | i | i | i | nt | nt
COc1ccc(CCNCC(O)c2ccccc2)cc1 (configuration not stated) | i | i | i | i | i | i | i | i
CCCCN(CCCC)c1nc2ccccc2nc1NS(=O)(=O)c1ccc(NC(C)=O)cc1 | i | i | i | i | 118.7 | i | 27.6 | i
C=CCSc1nnc(CNS(=O)(=O)c2ccc(C)cc2)n1C | nt | i | i | i | i | i | nt | nt
COc1ccc(CNC(=O)CCCCCNc2nc(=S)[nH]c3ccccc23)cc1 | i | i | i | i | 128.9 | i | 25.7 | i
CC(C)(C)c1ccc(NC(=O)C2CCCN(c3cnccn3)C2)cc1 (configuration not stated) | nt | i | i | i | i | i | nt | nt
Cc1cc(Br)cn2c(Cc3ccsc3)c(-c3cccc(Cl)c3)nc12 | nt | i | nt | i | nt | i | nt | nt
CC(C)N1CCOC1c1ccccc1 (configuration not stated) | nt | i | i | i | i | i | nt | nt
COc1ccc(NC(=O)COc2ccc(S(=O)(=O)N3CCOCC3)cc2C)cc1OC | nt | i | i | i | i | i | i | i
CCC1CCCCN1CCCNC(=O)Cn1cnc2sc(C)c(S(=O)(=O)N3CC(C)CC(C)C3)c2c1=O (configuration not stated) | nt | i | i | i | 58.9 | i | i | i
Cc1ccccc1NC(=O)COc1ccc(S(=O)(=O)N2CCCC2)cc1C | nt | i | i | i | i | i | i | i
COc1ccc(C(=O)CCC(=O)Nc2ccc(N3CCCCC3)cc2)cc1OC | nt | i | i | i | 72.3 | i | i | i
CCOC(=O)C1CCN(C(=O)COC(=O)c2ccccc2C(=O)c2ccc(Cl)cc2)CC1 | nt | i | i | i | i | i | i | i
CC1CCN(C(=O)COC(=O)c2ccccc2C(=O)c2ccccc2)CC1 | nt | i | i | i | i | i | i | i
O=[N+]([O-])c1ccc(Cl)cc1Sc1nc2ccccc2o1 | i | i | i | i | i | i | nt | nt
Cc1cc(S(=O)(=O)N2CCOCC2)ccc1OCC(=O)Nc1cccc(F)c1 | nt | i | i | i | i | i | i | i
O[C@@H](CNC[C@H](O)c1ccccc1)c1ccccc1 | i | i | i | i | i | i | i | i
Cc1ccc(S(=O)(=O)Nc2ccccc2-c2ccccc2NS(=O)(=O)c2ccc(C)cc2)cc1 | i | i | i | i | i | i | nt | nt
COc1cccc(CNC(=O)C(C)n2ccc3cc(S(=O)(=O)N4CCCC4)ccc32)c1 (configuration not stated) | nt | i | i | i | i | i | nt | nt
Cc1ccc(C(=O)c2ccccc2C(=O)OCC(=O)N2C(C)CCCC2C)cc1 (configuration not stated) | nt | i | i | i | i | i | i | i
COc1ccc(-c2cc(C(F)(F)F)nc(S(=O)(=O)CCC(=O)N3CCOCC3)n2)cc1 | i | i | i | i | i | i | i | i
CCCCC(=O)Nc1ccc(C(=O)N(CC)c2ccccc2C)cc1 | i | i | i | i | 62.7 | i | i | i
COc1ccccc1-c1cc(C(F)(F)F)nc(S(=O)(=O)CCCC(=O)N2CCOCC2)n1 | i | i | i | i | 46.8 | i | i | i
COc1ccc(C(=O)/C=C/c2ccc(OC)cc2OC)c(O)c1 | i | i | i | i | i | i | nt | nt
SMILES | TLR4-MyD88 BLA | ABHD5-PLIN5 inh | TLR9-MyD88 inh | Exocytosis inh | Beta2AR agonist | NOD2 RIPK2 PPI | B2AR ag CP1 | B2AR FAP counter
Cc1ccc(-n2nc(C)c(/C=N/NC(=O)c3cccnc3)c2Cl)cc1 | i | i | i | i | i | i | nt | nt
CCOC(=O)N1CCN(C(=O)CN2C(=O)NC(c3ccccc3)(c3ccccc3)C2=O)CC1 | nt | i | i | i | i | i | nt | nt
OC(CNCCc1ccccc1)c1ccccc1 (configuration not stated) | i | i | i | i | i | i | i | i
CCN(CC)S(=O)(=O)c1cc(NC(=O)C2=COCCO2)ccc1Cl | nt | i | i | i | 115.4 | i | 23.9 | i
COC(=O)[C@@]12C[C@@H](CC(=O)NCCC(C)C)C(=O)N(Cc3ccccc3)C1=CCC(C)(C)C2 | nt | i | nt | i | nt | i | nt | nt
O=C(/C=C/[C@H]1O[C@@H](n2cnc3c(NC(=O)c4ccccc4)ncnc32)[C@H](O)[C@@H]1O)NCCCN1CCCC1=O | nt | i | nt | i | nt | i | nt | nt
CN(C)C=Nc1nonc1-c1ccccc1 | nt | i | i | i | i | i | nt | nt
COc1ccc(CN2C[C@H]3CCCN3c3cc(Br)ccc3S2(=O)=O)cc1 | nt | i | i | i | 43.8 | i | i | i
COc1cc2ncc(S(=O)(=O)c3ccccc3)c(N3CCCC(C)C3)c2cc1OC (configuration not stated) | nt | i | i | i | 69.4 | i | 9.0 | i
CC(C)c1nc(N2CCN(C(=O)c3ccco3)CC2)c(C#N)c2c1COC(C)(C)C2 | nt | i | i | i | i | i | nt | nt
COC(=O)c1ccc(CN2CCC(Oc3ccc(C(=O)N4CCCCC4)cc3)CC2)cc1 | nt | i | i | i | i | i | i | i
O=C(N/N=C/c1cn(-c2ccccc2)nc1-c1cc2ccccc2o1)c1ccncc1 | i | i | i | i | i | i | nt | nt
COc1ccc(C(CC(=O)N2CCCC(C)C2)c2c(O)cc(OC)cc2OC)cc1 (configuration not stated) | nt | i | i | i | i | i | nt | nt
COc1cccc(CNC(=O)C(C)n2ccc3cc(S(=O)(=O)N4CCCCCC4)ccc32)c1 (configuration not stated) | nt | i | i | i | 46.6 | i | i | i
CCN1CCCSC1=S | nt | i | nt | i | nt | i | nt | nt
CCOc1ccc(C2CC=C(C(C)=O)CN2S(=O)(=O)c2ccc(C)cc2)cc1 (configuration not stated) | nt | i | nt | i | nt | i | nt | nt
CCCCC1Cc2[nH][nH]c(=O)c2C(c2ccc(F)cc2)O1 (configuration not stated) | nt | i | nt | i | nt | i | nt | nt
Cc1cccc(C(O)c2ncc(-c3ccc(Cl)cc3)[nH]2)c1C (configuration not stated) | nt | i | nt | i | nt | i | nt | nt
Cc1nc2cc(N3CCOCC3)c(NC(=O)C3CC3)cc2c(=O)n1Cc1ccccc1 | i | i | i | i | 49.4 | i | i | i

Source: PubChem BioAssay
